This note sets out measurements from PubChem BioAssay (EPA / NIEHS).

Assay [1] in a line: ATG_ERE_CIS: Attagene CIS-FACTORIAL HepG2 Assay for Estrogen Response Element (ERE) (AID 2282940; active means hit-call score of the fitted dose curve at least 0.9, where 1 is the maximum; inactive means score below 0.9). The following applies: HepG2 ERE cis-reporter, Attagene RNA transcript; actives raise or lower the signal. The procedure, abridged:
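Transient MRTU transfection of human HepG2; cis-element promoters; 24 h dosing; total RNA → RT (oligo dT) → PCR → 6-FAM primer extension → HpaI digest → CE fluorescence. Bidirectional fit, DMSO baseline.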

Assay [2] addresses Bile acid receptor (Homo sapiens) (UniProt Q96RI1). Description: ATG_IR1_CIS: Attagene CIS-FACTORIAL HepG2 Assay for human Nuclear Receptor Subfamily 1 Group H Member 4 (NR1H4), IR1 submotif (AID 2282946; active means hit-call score of the fitted dose curve at least 0.9, where 1 is the maximum; inactive means score below 0.9). The following applies: IR1 reporter transcription, actives raise or lower the signal. An outline of the steps: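 HepG2 cells transiently transfected with multiplexed cis-element reporter units read endogenous transcription factor activity. After 24 h compound exposure, reporter mRNA was quantified by RT-PCR, fluorescent labelling, HpaI digestion and capillary electrophoresis; bidirectional fitting versus DMSO baseline.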

Assay [3] in a line: ATG_PPRE_CIS: Attagene CIS-FACTORIAL HepG2 Assay for human Peroxisome Proliferator-activated Response Element (PPRE) (AID 2282958; active means hit-call score of the fitted dose curve at least 0.9, where 1 is the maximum; inactive means score below 0.9). The note with it: HepG2 PPRE cis-element reporter, Attagene transcription factor profiling; actives raise or lower the signal. An outline of the steps:
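PPRE activity in HepG2: transient cis-reporter transfection, 24 h compound incubation, reporter mRNA by RT-PCR and CE fluorescence; gain/loss fitted against DMSO.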

The target in assay [4] is Bile acid receptor (Homo sapiens) (UniProt Q96RI1). Kind of assay: ATG_FXR_TRANS: Attagene TRANS-FACTORIAL HepG2 Assay for Farnesoid X Receptor (FXR) (AID 2282979).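 Further: hits raise reporter mRNA above DMSO so AC50 marks FXR activation.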 The note with it: HepG2 Attagene TRANS FXR-GAL4 reporter transcription. The procedure, abridged:
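Transient transfection of HepG2 with multiplexed GAL4-UAS reporter units; exogenous FXR-GAL4 chimera. Dose 24 h → TriZol RNA → oligo(dT) RT → PCR, 6-FAM primer extension, HpaI cut → CE. Gain vs DMSO.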

The target in assay [5] is Peroxisome proliferator-activated receptor gamma (Homo sapiens) (UniProt P37231). Description: ATG_PPARg_TRANS: Attagene TRANS-FACTORIAL HepG2 Assay for human Peroxisome Proliferator-activated Receptor-gamma (PPARg) (AID 2283007). An outline of the steps:
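Twenty-four hours after chemical dosing of transiently transfected HepG2 cells, isolated RNA was converted to cDNA, reporter sequences amplified and 6-FAM-labelled, then HpaI-digested and analysed by capillary electrophoresis. Signal increase against DMSO was fitted.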

For assay [6], the target named is Oxysterols receptor LXR-beta (Homo sapiens) (UniProt P55055). Description: ATG_LXRb_TRANS: Attagene TRANS-FACTORIAL HepG2 Assay for human Liver X Receptor beta (LXRb) (AID 2282981). The following applies: HepG2 Attagene TRANS GAL4-LXRb reporter, mRNA. An outline of the steps:
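After 24 h of chemical treatment, transfected HepG2 cells yield total RNA; reporter cDNA is PCR-amplified, FAM-labelled, HpaI-cut and run on capillary electrophoresis. Signal reflects chimeric LXRb-Gal4 activity on GAL4-UAS reporters.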

A short description of assay [7]: CCTE_Shafer_MEA_acute_AB: CCTE's Alamar Blue Assay for Cytotoxicity in the Neural Acute Assay, Shafer Lab (AID 2284069).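 Further: active compounds lower the viability signal compared with DMSO wells.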 The procedure, abridged:
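Cytotoxicity endpoint for acute MEA exposures of primary rat cortical neurons on day 13 or 15. Resazurin reduction is read fluorescently at 544/590 nm, with DMSO as the negative-control baseline.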

In assay [8] the target is Steroid hormone receptor ERR1 (Homo sapiens) (UniProt P11474). Kind of assay: ATG_ERRa_TRANS: Attagene TRANS-FACTORIAL HepG2 Assay for human Estrogen-Related Receptor alpha (ERRa) (AID 2282971). The note with it: HepG2 Attagene TRANS reporter, ERRa transactivation. An outline of the steps: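 Reporter transcript induction was quantified by RT-PCR and capillary electrophoresis of FAM-labelled, HpaI-cut products after 24 h treatment of HepG2 cells carrying transiently transfected GAL4-UAS reporter units and an exogenous ERRa-Gal4 fusion; activity scored as increase over DMSO.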
Chain of Steroid hormone receptor ERR1 (Homo sapiens) (P11474 whole entry, looked up, the tested form may be a part): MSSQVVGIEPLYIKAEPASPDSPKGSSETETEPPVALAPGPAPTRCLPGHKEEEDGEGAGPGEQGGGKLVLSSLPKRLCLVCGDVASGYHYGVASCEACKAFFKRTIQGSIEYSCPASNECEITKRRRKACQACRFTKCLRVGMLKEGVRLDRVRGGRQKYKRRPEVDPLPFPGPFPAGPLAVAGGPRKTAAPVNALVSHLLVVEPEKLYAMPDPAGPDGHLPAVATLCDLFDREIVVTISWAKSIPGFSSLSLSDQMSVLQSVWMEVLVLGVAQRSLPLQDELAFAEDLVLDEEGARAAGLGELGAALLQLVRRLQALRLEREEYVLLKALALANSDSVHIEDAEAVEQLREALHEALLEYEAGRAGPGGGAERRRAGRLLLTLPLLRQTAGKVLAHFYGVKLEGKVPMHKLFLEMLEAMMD

Assay [9] deals with Estrogen-related receptor gamma (Homo sapiens) (UniProt P62508). Kind of assay: ATG_ERRg_TRANS: Attagene TRANS-FACTORIAL HepG2 Assay for human Estrogen-Related Receptor gamma (ERRg) (AID 2282977).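 Further: hits increase reporter signal over DMSO so potencies reflect activators.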 The note with it: HepG2 Attagene TRANS reporter, ERRg transactivation. An outline of the steps: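 Readout: fluorescent reporter-mRNA fragments resolved by capillary electrophoresis after RT-PCR and HpaI cut. Cells: transiently transfected HepG2 carrying GAL4-UAS reporters driven by exogenous NR-Gal4 chimeras, dosed 24 h. Activity fitted upward relative to DMSO baseline.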
Chain of Estrogen-related receptor gamma (Homo sapiens) (P62508 whole entry, looked up, the tested form may be a part): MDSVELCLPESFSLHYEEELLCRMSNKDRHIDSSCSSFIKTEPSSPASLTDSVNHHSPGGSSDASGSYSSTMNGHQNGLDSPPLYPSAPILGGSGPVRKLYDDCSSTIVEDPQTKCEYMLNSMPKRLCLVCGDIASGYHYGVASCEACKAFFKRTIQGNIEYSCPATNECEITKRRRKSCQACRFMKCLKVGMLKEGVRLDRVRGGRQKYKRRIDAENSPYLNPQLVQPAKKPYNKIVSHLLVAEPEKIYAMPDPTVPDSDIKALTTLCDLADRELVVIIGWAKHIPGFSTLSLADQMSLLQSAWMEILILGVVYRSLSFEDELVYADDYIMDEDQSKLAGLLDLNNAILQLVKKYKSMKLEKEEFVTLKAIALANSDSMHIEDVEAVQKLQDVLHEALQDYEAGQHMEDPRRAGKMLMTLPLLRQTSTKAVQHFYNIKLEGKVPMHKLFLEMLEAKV

Assay [10] addresses human RAR-related Orphan Receptor gamma (RORg), RORC (gene 6097) (UniProt P51449). Description: ATG_RORg_TRANS: Attagene TRANS-FACTORIAL HepG2 Assay for human RAR-related Orphan Receptor gamma (RORg) (AID 2283011). An outline of the steps: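 First, HepG2 liver cells were transfected with GAL4-UAS-driven reporter constructs and the RORg-Gal4 fusion. Next, they were treated with chemical for 24 h. Finally, reporter mRNA was quantified by RT-PCR and capillary electrophoresis, with upward activity fitted against DMSO.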

Assay [11] addresses Peroxisome proliferator-activated receptor gamma (Homo sapiens) (UniProt P37231). Kind of assay: OT_PPARg_PPARgSRC1_0480: Odyssey Thera (OT) 8-hour Protein-Complementation Assay for Peroxisome Proliferator-activated Receptor Gamma / SRC-1 Co-activator (AID 2283387).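 Further: nuclear to cytoplasmic split Venus YFP fluorescence ratio reporting PPARg SRC-1 interaction.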 The procedure, abridged:
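Split-YFP (IFP1/IFP2) PPARg/SRC-1 reporter, HEK293T, 37 °C, 5% CO2; 8 h compound; formaldehyde fix + Draq5; high-content imaging, N/C ratio, ≥350 cells/image, positive direction vs DMSO.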

Assay [12] is described as follows: ACEA_AR_agonist_AUC_viability: ACEA Biosciences xCELLigence Real-Time Cell Analysis on Androgen Receptor Agonism for Viability (AID 2283775). The procedure, abridged:
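Viability endpoint from xCELLigence impedance in 22Rv1 prostate cells at 80 h. Eight-point series, 100 uM maximum final.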

Assay [13] has as its target Retinoic acid receptor RXR-alpha (Homo sapiens) (UniProt P19793). Description: OT_NURR1_NURR1RXRa_0480: Odyssey Thera (OT) 8-hour HEK293T Protein Complementation Assay for Nurr1/retinoid X receptor (RXR) (AID 2283385). The procedure, abridged:
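Read-out: fluorescence from protein-fragment complementation between Nurr1 and RXRα in human HEK293T cells, 8 h after dosing. DMSO served as negative control; increased signal counted as activity.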

For assay [14] the target is unchanged. Description: OT_NURR1_NURR1RXRa_1440: Odyssey Thera (OT) 24-hour HEK293T Protein Complementation Assay for Nurr1/retinoid X receptor (RXR) (AID 2283386). The procedure, abridged: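 Fluorescence PCA read-out; HEK293T; 24 h post-dose; bait/prey fused to reporter fragments; gain-of-signal fit vs DMSO negative control.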
Read-out in assay [15]: Interleukin 6 (IL6), IL6 (gene 3569)
Description: BSK_BT_xIL6: BioMAP Diversity Plus: BT Assay for Interleukin 6 (IL6) Biomarker Activity (AID 2284228; active means hit-call score of the fitted dose curve at least 0.9, where 1 is the maximum; inactive means score below 0.9). The note with it: primary human B cells with PBMC. An outline of the steps: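 B cells and peripheral blood mononuclear cells (human primary co-culture) were dosed with chemical, and after 24 h IL-6 released into the medium was measured by Luminex xMAP. Responses were analysed as gain of signal over DMSO control.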

For assay [16], the target named is Estrogen receptor beta (Homo sapiens) (UniProt Q92731). Description: OT_ER_ERbERb_0480: Odyssey Thera (OT) 8-hour HEK293T Protein-Complementation Assay for Estrogen Receptor-beta/-beta Homodimer (AID 2283357). An outline of the steps:
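ER-beta LBD homodimer PCA stably expressed in HEK293T; 8 h compound exposure, then formaldehyde fixation and Draq5 staining. Gain in nuclear/cytoplasmic fluorescence intensity versus DMSO vehicle, read on laser scanning cytometer.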

The target is the same in assay [17]. Description: OT_ER_ERbERb_1440: Odyssey Thera (OT) 24-hour HEK293T Protein-Complementation Assay for Estrogen Receptor-beta/-beta Homodimer (AID 2283380).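 Further: scored as signal increase over DMSO baseline for both agonists and antagonists.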 An outline of the steps:
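Fluorescence increase, nuclear for agonists or whole-cell for antagonists, relative to DMSO vehicle, quantified by laser scanning cytometer after fixation and Draq5 staining. Readout from 24 h treatment of HEK293T cells carrying complementation-paired ER beta LBD (aa 310-547).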

Assay [18] is described as follows: ACEA_AR_antagonist_AUC_viability: ACEA Biosciences xCELLigence Real-Time Cell Analysis on Androgen Receptor Antagonism for Viability (AID 2283776).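 Further: 22Rv1 human prostate cancer cells growing on impedance electrode plates; area under impedance growth curve at 80 h after dosing as viability; hits lower the growth signal relative to DMSO meaning cytotoxicity.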 The procedure, abridged:
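Viability endpoint from label-free cell-index monitoring: 22Rv1 cultures treated with an eight-point 1:4 dilution series starting at 100 uM final, AUC at 80 h fitted against DMSO.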

Assay [19] in a line: CCTE_Deisenroth_AIME_384WELL_CTox_Active: Cytotoxicity Assessment (CTOX) in CCTE's 384-well Estrogen Receptor Transactivation Assay with AIME metabolic competence (metabolism positive), Deisenroth Lab (AID 2284037).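 Further: chemicals first conditioned 2 h by alginate-bound induced rat liver S9 before cells; activity means signal loss indicating cell death.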 An outline of the steps: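 Cytotoxicity in VM7Luc4E2 breast cells, 24 hour, measured as protease-substrate fluorescence loss, after 2-hour metabolic conditioning with induced rat hepatic S9 in alginate microspheres. Concentrations 0.002 - 200 uM, 10 points, bidirectional fitting.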

Assay [20] is described as follows: CCTE_Deisenroth_AIME_384WELL_CTox_Inactive: Cytotoxicity Assessment (CTOX) in CCTE's 384-well Estrogen Receptor Transactivation Assay without AIME metabolic competence (metabolism negative), Deisenroth Lab (AID 2284039).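 Further: cell viability via live-cell protease substrate cleaved to fluorescent probe; cells exposed 24 h to medium preincubated 2 h with alginate-water beads without S9; loss of fluorescence signal means loss of viability.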 The procedure, abridged: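 Fluorescence from a live-cell protease substrate, read after 24 h in VM7Luc4E2 cells, indicated viability. Test medium came from a 2 h AIME step without hepatic S9 (alginate-water microspheres); concentrations spanned 0.002 - 200 uM, single technical replicate per run.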

Each structure is given as a SMILES string. Records with an inconclusive call do not appear. Active and inactive are the calls of the source. How the source made its calls, unless noted: active means hit-call score of the fitted dose curve at least 0.9, where 1 is the maximum; inconclusive means response in the unintended direction; inactive means score below 0.9.

Chain of Peroxisome proliferator-activated receptor gamma (Homo sapiens) (P37231 whole entry, looked up): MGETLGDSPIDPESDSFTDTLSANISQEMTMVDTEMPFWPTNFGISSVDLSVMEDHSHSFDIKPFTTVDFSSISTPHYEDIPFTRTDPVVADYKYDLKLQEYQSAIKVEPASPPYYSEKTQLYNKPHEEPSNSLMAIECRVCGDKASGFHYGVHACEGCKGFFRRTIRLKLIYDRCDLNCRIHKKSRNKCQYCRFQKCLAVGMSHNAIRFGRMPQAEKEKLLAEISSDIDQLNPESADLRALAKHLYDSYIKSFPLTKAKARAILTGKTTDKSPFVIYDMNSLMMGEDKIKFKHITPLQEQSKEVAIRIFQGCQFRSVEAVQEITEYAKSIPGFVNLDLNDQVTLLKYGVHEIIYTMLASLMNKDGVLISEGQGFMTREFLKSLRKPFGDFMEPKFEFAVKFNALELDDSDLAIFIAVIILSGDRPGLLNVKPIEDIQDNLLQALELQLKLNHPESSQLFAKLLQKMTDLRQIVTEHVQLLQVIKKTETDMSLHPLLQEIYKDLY
Chain of Oxysterols receptor LXR-beta (Homo sapiens) (P55055 whole entry, looked up, the tested form may be a part): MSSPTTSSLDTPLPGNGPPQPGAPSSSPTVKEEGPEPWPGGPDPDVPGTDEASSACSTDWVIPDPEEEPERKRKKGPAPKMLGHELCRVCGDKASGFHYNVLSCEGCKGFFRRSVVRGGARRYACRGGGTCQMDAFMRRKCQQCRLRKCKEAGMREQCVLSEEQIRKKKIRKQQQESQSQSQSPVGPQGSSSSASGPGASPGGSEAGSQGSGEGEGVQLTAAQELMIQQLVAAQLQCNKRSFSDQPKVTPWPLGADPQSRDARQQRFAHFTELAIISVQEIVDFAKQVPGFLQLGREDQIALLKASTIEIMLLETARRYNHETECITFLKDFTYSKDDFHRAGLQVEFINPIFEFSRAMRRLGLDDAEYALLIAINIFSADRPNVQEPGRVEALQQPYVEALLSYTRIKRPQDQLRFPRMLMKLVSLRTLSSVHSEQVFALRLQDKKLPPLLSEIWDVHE
Chain of Retinoic acid receptor RXR-alpha (Homo sapiens) (P19793 whole entry, looked up, the tested form may be a part): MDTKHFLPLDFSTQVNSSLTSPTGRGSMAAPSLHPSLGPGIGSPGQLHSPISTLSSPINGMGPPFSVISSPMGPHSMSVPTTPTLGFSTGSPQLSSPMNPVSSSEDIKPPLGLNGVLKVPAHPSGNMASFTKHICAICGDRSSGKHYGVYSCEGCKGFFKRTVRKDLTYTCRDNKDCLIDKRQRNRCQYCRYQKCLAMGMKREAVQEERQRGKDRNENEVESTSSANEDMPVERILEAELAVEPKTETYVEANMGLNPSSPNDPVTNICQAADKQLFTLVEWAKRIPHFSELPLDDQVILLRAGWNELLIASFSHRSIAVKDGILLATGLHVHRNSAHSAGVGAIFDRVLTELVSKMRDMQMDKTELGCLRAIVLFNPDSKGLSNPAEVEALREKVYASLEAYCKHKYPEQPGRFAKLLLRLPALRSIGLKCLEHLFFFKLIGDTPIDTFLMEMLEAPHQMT
Chain of Bile acid receptor (Homo sapiens) (Q96RI1 whole entry, looked up, the tested form may be a part): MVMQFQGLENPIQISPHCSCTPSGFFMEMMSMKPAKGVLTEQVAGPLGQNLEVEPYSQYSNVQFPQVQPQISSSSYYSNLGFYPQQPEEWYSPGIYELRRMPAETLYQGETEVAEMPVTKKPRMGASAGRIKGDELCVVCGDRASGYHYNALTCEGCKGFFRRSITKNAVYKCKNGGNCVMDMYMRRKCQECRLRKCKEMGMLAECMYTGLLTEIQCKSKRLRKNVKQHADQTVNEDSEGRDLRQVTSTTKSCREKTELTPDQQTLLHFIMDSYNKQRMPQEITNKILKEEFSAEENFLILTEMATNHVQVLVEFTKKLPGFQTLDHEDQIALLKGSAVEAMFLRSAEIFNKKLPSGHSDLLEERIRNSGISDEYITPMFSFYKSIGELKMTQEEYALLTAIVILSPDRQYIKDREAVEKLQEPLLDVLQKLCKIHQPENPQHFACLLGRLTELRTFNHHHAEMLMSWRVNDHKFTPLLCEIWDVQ
Chain of Estrogen receptor beta (Homo sapiens) (Q92731 whole entry, looked up, the tested form may be a part): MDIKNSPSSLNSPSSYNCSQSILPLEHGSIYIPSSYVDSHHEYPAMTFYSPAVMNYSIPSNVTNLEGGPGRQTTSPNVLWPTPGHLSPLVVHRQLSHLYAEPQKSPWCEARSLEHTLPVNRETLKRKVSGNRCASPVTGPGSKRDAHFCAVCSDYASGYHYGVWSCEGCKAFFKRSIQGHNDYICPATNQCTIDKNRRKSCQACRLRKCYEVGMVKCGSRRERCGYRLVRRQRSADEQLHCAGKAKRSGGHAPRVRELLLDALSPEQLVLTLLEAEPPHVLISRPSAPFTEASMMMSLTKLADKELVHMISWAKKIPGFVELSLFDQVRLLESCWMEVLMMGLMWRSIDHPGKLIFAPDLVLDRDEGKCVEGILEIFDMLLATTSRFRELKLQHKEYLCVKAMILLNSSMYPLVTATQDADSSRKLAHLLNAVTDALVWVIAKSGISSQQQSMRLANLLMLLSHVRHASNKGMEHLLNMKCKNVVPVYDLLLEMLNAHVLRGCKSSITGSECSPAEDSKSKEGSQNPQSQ
Chain of human RAR-related Orphan Receptor gamma (RORg), RORC (gene 6097) (P51449 whole entry, looked up, the tested form may be a part): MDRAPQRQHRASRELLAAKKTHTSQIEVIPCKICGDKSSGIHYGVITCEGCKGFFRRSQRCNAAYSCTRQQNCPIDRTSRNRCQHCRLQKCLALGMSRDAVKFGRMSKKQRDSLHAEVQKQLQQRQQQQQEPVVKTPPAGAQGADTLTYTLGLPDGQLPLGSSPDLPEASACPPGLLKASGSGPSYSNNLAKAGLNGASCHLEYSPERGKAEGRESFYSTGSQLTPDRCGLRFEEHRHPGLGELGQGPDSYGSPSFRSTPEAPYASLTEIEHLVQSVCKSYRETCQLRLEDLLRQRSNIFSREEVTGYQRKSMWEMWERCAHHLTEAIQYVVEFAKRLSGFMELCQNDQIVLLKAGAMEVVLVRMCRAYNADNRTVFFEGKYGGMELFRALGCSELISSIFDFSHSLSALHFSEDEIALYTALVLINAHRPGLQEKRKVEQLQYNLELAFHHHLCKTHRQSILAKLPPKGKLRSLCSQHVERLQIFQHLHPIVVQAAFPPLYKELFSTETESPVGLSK

In general, AC50 refers to the concentration giving half of the maximal activity seen. Turning to `Oc1ccc(Oc2ccccc2)cc1`, the half-maximal activity concentration (AC50) is 1.54 µM (active) in assay [1], 48 µM (active) in assay [3] and 28 µM (active) in [5]. Besides, the result in assay [2] and in [4] was inactive.
For `CCCC[N+]1(C)CCCC1`, the result in assay [6] and in [5] was inactive.
With `CCC[Si](OC(C)=O)(OC(C)=O)OC(C)=O`, the result in assay [7] was inactive.
With `CN(C)N=Nc1ccccc1`, the compound was classed as inactive in assay [8], in assay [9], in assay [6] and in assay [10].
With `COc1ccc2ccccc2c1`, the call in assay [1], in assay [3] and in assay [4] was inactive.
As to `CCO[Si](CCCN)(OCC)OCC`, the compound was classed as inactive in [1], in [2], in assay [3], in assay [8], in assay [9] and in assay [4]. The call in [6], in [11] and in assay [12] was inactive.
As to `CCCc1c(OCCCCc2nn[nH]n2)ccc(C(C)=O)c1O`, the result in [1], in assay [2], in assay [4] and in assay [6] was inactive. The AC50 is 2.26 µM (active) in [3] and 5.65 µM (active) in assay [5].
Turning to `O=C(C1CCCCC1)N1CC(=O)N2CCc3ccccc3C2C1` (stereo not drawn), the result in [3] and in assay [5] was inactive.
In the case of `CC[N+](CC)(CC(=O)Nc1c(C)cccc1C)Cc1ccccc1`, the outcome in assay [5], in assay [13], in [14], in assay [11] and in assay [15] was inactive.
Regarding `O=C(O)/C=C\C(=O)O`, the call in assay [8], in [9], in [6], in [16], in assay [17] and in assay [13] was inactive. Also, the call in [14] and in [12] was inactive.
As to `CC[N+](CC)(CC(=O)Nc1c(C)cccc1C)Cc1ccccc1` (tested in a mixture with another compound), the call in assay [13], in assay [14], in [11], in [12], in assay [18] and in assay [19] was inactive. For the same compound, in assay [20], the compound was classed as inactive.
Turning to `CNCCC(Oc1ccc(C(F)(F)F)cc1)c1ccccc1` (stereo not drawn), in [7], the compound was called inactive.
